# Results as given in PubChem BioAssay (NCI).
# This is part of a sample that, as a whole, favours compounds with a hit. Of some 79,000 tested, about 15% had one in any assay. Activity calls are given as the source filed them. Rule as the data show it: active = growth inhibition above about 70%; inactive = the rest.
# Test: NCI Yeast Anticancer Drug Screen. Data for the CLN2oe strain (AID 163);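 also: 0% = growth of vehicle-only control cultures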
# Settings: S. cerevisiae CLN2oe strain, at 11.0 µM, hits give high values
# Outline: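 Read-out: yeast growth inhibition, expressed relative to vehicle-only controls. The strain bears an engineered cell-cycle alteration.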
row,Structure (SMILES),growth inhibition
1,COc1ccc(/C=C2\CCc3ccccc3C2=O)cc1OC,29% (inactive)
2,O=Cc1ccccc1B(O)O,84% (active)
3,CC(=O)CC[N+](C)(C)C,31% (inactive)
4,O=C(O)[C@H]1[C@@H](C2CCCCC2)O[C@@H](C2CCCCC2)O[C@H]1C(F)(F)F,-13% (inactive)
5,CN(NC(=O)/C(=C/C=C/c1ccccc1)NC(=O)c1ccccc1)C1=C(Cl)C(=O)[N+](c2ccccc2)=CC1,19% (inactive)
6,CCCCOc1ccc(Nc2c3ccccc3nc3ccccc23)cc1,72% (active)
7,N#C/C(=C1C=C/C(=N\O)C(Cl)=C\1)c1ccccc1,6% (inactive)
8,COc1ccc(C(=O)OCCc2ccccc2)cc1,-10% (inactive)
9,Cc1c2ccncc2c(C)c2c1oc1ccccc12,53% (inactive)
10,CCCC#CCOC(=O)c1cc([N+](=O)[O-])cc([N+](=O)[O-])c1,99% (active)
11,Nc1nc(Nc2ccccc2)nc(Nc2ccccc2)n1,-6% (inactive)
12,COc1ccc(/C=C2\S/C(=N/Nc3nc(-c4ccccc4)cs3)NC2=O)cc1OC,96% (active)
13,CC(O)CN1C(=O)c2cccc3cc([N+](=O)[O-])cc(c23)C1=O (configuration not stated),-2% (inactive)
14,Cn1c(COc2ccc(/C=N/NC(=O)CCC(=O)N/N=C/c3ccc(OCc4c[n+]5ccccc5n4C)cc3)cc2)c[n+]2ccccc12,-3% (inactive)
15,COC1=C(N=[N+]=[N-])C(=O)c2ncccc2C1=O,26% (inactive)
16,CCN(CC)c1ccc(N=Nc2cc(S(=O)(=O)O)ccc2O)c(O)c1,4% (inactive)
17,O=C1C(C(O)(C(F)(F)F)C(F)(F)F)CCC1C(O)(C(F)(F)F)C(F)(F)F (configuration not stated),8% (inactive)
18,CN(C)CCNC(=O)c1cccc2nc3c(ccc4ccccc43)nc12,-2% (inactive)
19,O=S(=O)(CCC[C@H]1[C@@H](CCOCc2ccccc2)C2CCCN1O2)c1ccccc1 (some centres not stated),5% (inactive)
20,CCC(C)/C(C)=N/NC(N)=O (configuration not stated),0% (inactive)
21,Nc1c([N+](=O)[O-])cc2c3c(cccc13)CC2,17% (inactive)
22,CC1=Cc2ccc(C)cc2C(=O)C1=O,9% (inactive)
23,C=Cc1c(C)c(O)cc2c1-c1ccc(O)c(C)c1CC2,26% (inactive)
24,C[n+]1c(-c2ccc(NC(=O)c3ccc(C(=O)Nc4ccc(-c5cn6ccccc6[n+]5C)cc4)cc3)cc2)cn2ccccc21,18% (inactive)
25,CNC(=O)OCc1c(COC(=O)NC)c(C)n(-c2ccc(Cl)c(Cl)c2)c1C,-1% (inactive)
26,[O-]c1c2cc(-[n+]3c(-c4ccccc4)cc(-c4ccccc4)cc3-c3ccccc3)cc1COCCOCCOCCOCCOC2,-3% (inactive)
27,C[Si](C)(C)Cc1ccccc1C(=O)O,11% (inactive)
